Reference: PubChem BioAssay AID2284191 (EPA ToxCast)
The source made the active and inactive calls. Rule for the calls: active = hit-call score of the fitted dose curve at least 0.9, where 1 is the maximum; inactive = score below 0.9.

These molecules were tested against human Serotonin Receptor 5-HT5A Agonism, HTR5A (gene 3361) (UniProt P47898) (assay: ERF_FR_GPCR_hHTR5A: Eurofins (ERF) G Protein-Coupled Receptor (GPCR) Radioligand Binding LeadHunter Assay for human Serotonin Receptor 5-HT5A Agonism).
Experimental: ERF_FR_GPCR_hHTR5A is a biochemical, single-readout assay that uses extracted gene-proteins in a cell-free assay. Measurements were taken 2 hour after chemical dosing in a 96-well plate. See 5-HT5A Human Serotonin GPCR Binding (Agonist Radioligand) Assay, Cerep.ERF_FR_GPCR_hHTR5A is an assay component calculated from the ERF_FR_GPCR_hHTR5A assay. It is designed to measure radioligand binding using a type of binding reporter as detected by scintillation counting with radiometry technology.Data from the assay component ERF_FR_GPCR_hHTR5A was analyzed at the assay endpoint, ERF_FR_GPCR_hHTR5A, in the positive analysis fitting direction relative to DMSO as the negative control and baseline of activity. Using a type of binding reporter, gain-of-signal activity can be used to understand changes in binding as they relate to gene HTR5A. To generalize the intended target to other relatable targets, this assay endpoint is annotated to the gpcr intended target family, where the subfamily is serotonin.
Human cells are incubated for 120 minutes at 37 C with [3H]LSD ligand (1.5 nM) and serotonin as control inhibitor. Test Sample Requirements: Minimum for 1) Screen: 60 ul of 10 mM stock -OR- 1 mg (pre-weighed) for 10 uM final testing. 2) Dose Response: 90 ul of 10 mM stock -OR- 1 mg (pre-weighed) for a top concentration at 10 uM.

human Serotonin Receptor 5-HT5A Agonism, HTR5A (gene 3361), sequence (P47898 whole entry, looked up): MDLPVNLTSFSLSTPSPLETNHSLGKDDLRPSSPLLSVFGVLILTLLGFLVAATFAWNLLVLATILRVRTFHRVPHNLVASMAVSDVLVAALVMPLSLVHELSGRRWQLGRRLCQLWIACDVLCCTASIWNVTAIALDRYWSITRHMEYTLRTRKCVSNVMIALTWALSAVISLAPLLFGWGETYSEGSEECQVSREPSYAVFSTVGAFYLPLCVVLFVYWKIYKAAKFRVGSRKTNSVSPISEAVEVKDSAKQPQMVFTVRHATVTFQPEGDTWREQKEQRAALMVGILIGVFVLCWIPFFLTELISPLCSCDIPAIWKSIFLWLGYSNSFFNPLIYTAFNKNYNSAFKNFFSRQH

Question: With `O=C(/C=C/c1ccc(O)cc1)CC(=O)/C=C/c1ccc(O)cc1` as the molecule, how does the AC50 read?
Answer: The AC50 was 1680 nM (active).
